Screen size: about 5,500 compounds; about 2,000 (36%) were called active. Not shown: some 18% with an inconclusive outcome. No stated cut-off is given here; in the data, active means normalized growth mostly below about 0.91 (no sharp cut-off); inconclusive means no clear call, values can overlap the other calls; inactive means mostly above about 0.92. The list shows a part of the results.
Experiment: chemical genetic growth profiling, strain panel (AID 1159580);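 further: tested at 20 µM; growth read once vehicle control cultures reached saturation at 30 °C; 1 = growth at the plate median or of vehicle wells; lower values mean less growth of the strain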
Settings: growth OD

Measured: normalized growth

CCCC(=O)Nc1ncnc2c1ncn2C1O[C@@H]2COP(=O)(O)O[C@H]2[C@H]1OC(=O)CCC (stereo not given in full)
inactive: S. cerevisiae deletion strains, locus YJR066W, strain TOR1, active compounds read low 0.97 | S. cerevisiae deletion strains, locus YKL009W, strain mrt4, active compounds read low 1.01 | S. cerevisiae deletion strains, locus YKL068W, active compounds read low 1.03 | S. cerevisiae deletion strains, locus YKL085W, strain MDH1 (second series), active compounds read low 1.01 | S. cerevisiae deletion strains, locus YKL085W, strain MDH1, active compounds read low 1.01 | S. cerevisiae deletion strains, locus YKL160W, strain elf1, active compounds read low 0.999 | S. cerevisiae deletion strains, locus YKL190W, strain CNB1, active compounds read low 1.01 | S. cerevisiae deletion strains, locus YKR001C, strain vps1, active compounds read low 1.04 | S. cerevisiae deletion strains, locus YKR026C, strain gcn3, active compounds read low 0.979 | S. cerevisiae deletion strains, locus YKR091W, strain srl3, active compounds read low 0.989 | S. cerevisiae deletion strains, locus YLL001W, strain dnm1, active compounds read low 0.967 | S. cerevisiae deletion strains, locus YLL026W, active compounds read low 0.985 | S. cerevisiae deletion strains, locus YLL041C, strain sdh2, active compounds read low 0.98 | S. cerevisiae deletion strains, locus YLR027C, strain aat2, active compounds read low 0.999 | S. cerevisiae deletion strains, locus YLR039C, strain RIC1, active compounds read low 1.02 | S. cerevisiae deletion strains, locus YLR058C, strain SHM2, active compounds read low 1.01 | S. cerevisiae deletion strains, locus YLR102C, strain apc9, active compounds read low 1.01 | S. cerevisiae deletion strains, locus YLR113W, strain HOG1, active compounds read low 1.01 | S. cerevisiae deletion strains, locus YLR221C, strain rsa3, active compounds read low 0.945 | S. cerevisiae deletion strains, locus YLR258W, strain gsy2, active compounds read low 0.965 | S. cerevisiae deletion strains, locus YLR262C, strain YPT6 (second series), active compounds read low 0.984 | S. cerevisiae deletion strains, locus YLR262C, strain YPT6, active compounds read low 1.04 | S. cerevisiae deletion strains, locus YLR268W, strain sec22, active compounds read low 1.03 | S. cerevisiae deletion strains, locus YLR320W, strain mms22, active compounds read low 0.949 | S. cerevisiae deletion strains, locus YLR330W, strain CHS5, active compounds read low 1.01 | S. cerevisiae deletion strains, locus YLR342W, strain FKS1 (second series), active compounds read low 1 | S. cerevisiae deletion strains, locus YLR342W, strain FKS1, active compounds read low 0.992 | S. cerevisiae deletion strains, locus YLR357W, strain rsc2, active compounds read low 1 | S. cerevisiae deletion strains, locus YLR370C, strain arc18, active compounds read low 0.952 | S. cerevisiae deletion strains, locus YLR371W, strain rom2, active compounds read low 1.02 | S. cerevisiae deletion strains, locus YLR384C, strain iki3, active compounds read low 0.976 | S. cerevisiae deletion strains, locus YLR418C, strain cdc73, active compounds read low 1.04 | S. cerevisiae deletion strains, locus YML016C, strain PPZ1, active compounds read low 1.01 | S. cerevisiae deletion strains, locus YML032C, strain rad52, active compounds read low 1.03 | S. cerevisiae deletion strains, locus YML120C, strain ndi1, active compounds read low 0.962 | S. cerevisiae deletion strains, locus YML124C, strain tub3, active compounds read low 1.01 | S. cerevisiae deletion strains, locus YMR058W, strain fet3, active compounds read low 0.986 | S. cerevisiae deletion strains, locus YMR078C, strain ctf18, active compounds read low 1.03 | S. cerevisiae deletion strains, locus YMR125W, strain sto1, active compounds read low 0.971 | S. cerevisiae deletion strains, locus YMR129W, active compounds read low 0.991 | S. cerevisiae deletion strains, locus YMR205C, strain PFK2, active compounds read low 0.98 | S. cerevisiae deletion strains, locus YMR223W, strain ubp8, active compounds read low 1.03 | S. cerevisiae deletion strains, locus YMR231W, strain pep5, active compounds read low 0.988 | S. cerevisiae deletion strains, locus YMR263W, strain SAP30, active compounds read low 1 | S. cerevisiae deletion strains, locus YMR307W, strain GAS1, active compounds read low 0.995 | S. cerevisiae deletion strains, locus YNL067W, strain RPL9B, active compounds read low 1 | S. cerevisiae deletion strains, locus YNL071W, strain lat1, active compounds read low 0.987 | S. cerevisiae deletion strains, locus YNL128W, strain TEP1, active compounds read low 1.02 | S. cerevisiae deletion strains, locus YNL153C, strain GIM3, active compounds read low 1 | S. cerevisiae deletion strains, locus YNL183C, strain NPR1, active compounds read low 0.969 | S. cerevisiae deletion strains, locus YNL209W, strain ssb2, active compounds read low 0.982 | S. cerevisiae deletion strains, locus YNL233W, strain BNI4, active compounds read low 0.999 | S. cerevisiae deletion strains, locus YNL248C, strain rpa49, active compounds read low 1.02 | S. cerevisiae deletion strains, locus YNL250W, strain rad50, active compounds read low 1.03 | S. cerevisiae deletion strains, locus YNL271C, strain bni1, active compounds read low 1.02 | S. cerevisiae deletion strains, locus YNL298W, strain CLA4, active compounds read low 1.02 | S. cerevisiae deletion strains, locus YNL307C, strain MCK1, active compounds read low 1.03 | S. cerevisiae deletion strains, locus YNL322C, strain KRE1 (second series), active compounds read low 0.975 | S. cerevisiae deletion strains, locus YNR049C, strain mso1, active compounds read low 0.981 | S. cerevisiae deletion strains, locus YNR052C, strain pop2, active compounds read low 1.02 | S. cerevisiae deletion strains, locus YOL006C, strain TOP1, active compounds read low 1.03 | S. cerevisiae deletion strains, locus YOL012C, strain htz1 0.919 | S. cerevisiae deletion strains, locus YOL147C, strain pex11, active compounds read low 1.02 | S. cerevisiae deletion strains, locus YOR001W, strain rrp6, active compounds read low 1.02 | S. cerevisiae deletion strains, locus YOR061W, strain CKA2, active compounds read low 1.02 | S. cerevisiae deletion strains, locus YOR069W, strain VPS5, active compounds read low 1 | S. cerevisiae deletion strains, locus YOR070C, strain gyp1, active compounds read low 0.988 | S. cerevisiae deletion strains, locus YOR080W, strain dia2, active compounds read low 0.983 | S. cerevisiae deletion strains, locus YOR083W, strain WHI5, active compounds read low 0.986 | S. cerevisiae deletion strains, locus YOR106W, strain vam3, active compounds read low 0.982 | S. cerevisiae deletion strains, locus YOR136W, strain idh2, active compounds read low 1.02 | S. cerevisiae deletion strains, locus YOR144C, strain elg1, active compounds read low 1.02 | S. cerevisiae deletion strains, locus YOR184W, strain ser1, active compounds read low 1.02 | S. cerevisiae deletion strains, locus YOR231W, strain MKK1, active compounds read low 1.03 | S. cerevisiae deletion strains, locus YOR265W, strain rbl2, active compounds read low 0.978 | S. cerevisiae deletion strains, locus YOR270C, strain vph1, active compounds read low 0.983 | S. cerevisiae deletion strains, locus YOR290C, strain snf2, active compounds read low 0.961 | S. cerevisiae deletion strains, locus YOR316C, strain cot1, active compounds read low 1.02 | S. cerevisiae deletion strains, locus YPL051W, strain arl3, active compounds read low 0.997 | S. cerevisiae deletion strains, locus YPL078C, strain atp4, active compounds read low 0.99 | S. cerevisiae deletion strains, locus YPL106C, strain sse1, active compounds read low 0.941 | S. cerevisiae deletion strains, locus YPL240C, strain hsp82, active compounds read low 0.994 | S. cerevisiae deletion strains, locus YPL241C, strain CIN2, active compounds read low 1.01 | S. cerevisiae deletion strains, locus YPL256C, strain CLN2, active compounds read low 1.06 | S. cerevisiae deletion strains, locus YPR119W, strain clb2, active compounds read low 1.02 | S. cerevisiae deletion strains, locus YPR141C, strain kar3, active compounds read low 1.01 | S. cerevisiae deletion strains, locus YPR163C, strain tif3, active compounds read low 1.03 | S. cerevisiae deletion strains, locus YPR167C, strain met16, active compounds read low 1.01 | S. cerevisiae deletion strains, strain wtn01, active compounds read low 1.02 | S. cerevisiae strains, strain wild type, active compounds read low 1.01

From PubChem BioAssay AID1159580 (chemical genetic matrix, 2015)
